# PubChem BioAssay (EPA / NIEHS)
# Records with an inconclusive call do not appear. The source made the active and inactive calls. The calls were made as follows: active = hit-call score of the fitted dose curve at least 0.9, where 1 is the maximum; inconclusive = response in the unintended direction; inactive = score below 0.9.
# How the values were obtained:
# [1] = STM_H9_NormalizedViability: Cytotoxicity Assessment at 120 hours in the Stemina devTOX quickPredict H9 human embryonic stem cell (hESC)-based Assay (AID 2283784)
# Outline: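 Here, H9 cells received test compound with daily medium renewal. Each plate included methotrexate references (1uM, 5 nM), 0.1% DMSO and media blanks; CellTiter-Fluor RFU was normalized to DMSO.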
# [2] = target: Estrogen receptor beta (Homo sapiens) (UniProt Q92731); test: ATG_hERb_XSP1: Attagene TRANS-FACTORIAL Multi-Species (XSP1) HepG2 Assay for human Estrogen Receptor (ESR2) (AID 2283788)
# Sequence of Estrogen receptor beta (Homo sapiens) (Q92731 whole entry, looked up, the tested form may be a part): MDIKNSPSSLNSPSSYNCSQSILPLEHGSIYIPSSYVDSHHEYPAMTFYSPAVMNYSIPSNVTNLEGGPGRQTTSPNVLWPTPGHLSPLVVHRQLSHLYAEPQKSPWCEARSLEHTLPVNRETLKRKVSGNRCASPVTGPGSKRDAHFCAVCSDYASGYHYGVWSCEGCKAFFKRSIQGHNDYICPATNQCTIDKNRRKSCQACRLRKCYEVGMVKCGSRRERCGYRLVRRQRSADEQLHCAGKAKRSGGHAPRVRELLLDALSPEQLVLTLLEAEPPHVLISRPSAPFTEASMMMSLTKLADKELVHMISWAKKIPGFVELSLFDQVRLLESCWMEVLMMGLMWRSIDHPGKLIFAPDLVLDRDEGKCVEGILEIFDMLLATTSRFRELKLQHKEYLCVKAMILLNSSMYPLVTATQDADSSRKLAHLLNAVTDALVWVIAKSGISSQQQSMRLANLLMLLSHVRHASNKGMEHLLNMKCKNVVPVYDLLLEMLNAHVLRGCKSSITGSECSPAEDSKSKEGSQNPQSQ
# Outline: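 HepG2 cells transiently transfected with multiplexed GAL4-UAS reporter units carrying chimeric human ERβ-Gal4; 24 h compound exposure with 3 nM 6-alpha-fluorotestosterone present. Reporter mRNA quantified by RT-PCR, FAM labelling and capillary electrophoresis; gain-of-signal fitted versus DMSO.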
# [3] = ATG_M_06_XSP1: Attagene TRANS-FACTORIAL Multi-Species (XSP1) HepG2 Assay for M06 Transcription Factor (Internal Marker) (AID 2283790)
# Outline: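 This background-control readout tracks M06 reporter mRNA, measured by RT-PCR and capillary electrophoresis. HepG2 cells transiently carrying the GAL4-UAS reporter panel were dosed for 24 h with 3 nM 6-alpha-fluorotestosterone added for partial AR stimulation; increases were scored relative to DMSO.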
# [4] = ATG_M_61_XSP1: Attagene TRANS-FACTORIAL Multi-Species (XSP1) HepG2 Assay for M61 Transcription Factor (Internal Marker) (AID 2283797)
# Description: (§1) ATG_XSP1_multi-species_TRANS is a cell-based, multiplexed assay created by modifying the existing Attagene TRANS-FACTORIAL system to include a panel of nuclear receptors from some or all the following species: human (Homo sapiens), mouse (Mus musculus), frog (Xenopus laevis), zebrafish (Danio rerio), chicken (Gallus gallus), and turtle (Chrysemys picta). The ECOTOX-FACTORIAL format uses HepG2, a human liver cell line, with measurements taken at 24 hours after chemical dosing in a 24-well plate. Xsp1 included 3 nM 6-alpha-fluorotestosterone to partially stimulate the androgen receptor.ATG_M_61_XSP1 is one of 29 assay components measured or calculated from the ATG_XSP1_multi-species_TRANS assay. It is designed to make measurements of mRNA induction, a form of inducible reporter, as detected with fluorescence intensity signals by Reverse transcription polymerase chain reaction (RT-PCR) and Capillary electrophoresis technology.This assay endpoint, ATG_M_61_XSP1, was analyzed in the positive analysis fitting direction relative to DMSO as the negative control and baseline of activity. […] Furthermore, this assay endpoint can be referred to as a secondary readout, because this assay has produced multiple assay endpoints where this one serves a background control function. […]
# [5] = ATG_M_19_XSP1: Attagene TRANS-FACTORIAL Multi-Species (XSP1) HepG2 Assay for M19 Transcription Factor (Internal Marker) (AID 2283798)
# Description: as §1, with “receptor.ATG_M_19_XSP1” for “receptor.ATG_M_61_XSP1”, “ATG_M_19_XSP1,” for “ATG_M_61_XSP1,”
# [6] = ATG_M_32_XSP1: Attagene TRANS-FACTORIAL Multi-Species (XSP1) HepG2 Assay for M32 Transcription Factor (Internal Marker) (AID 2283799)
# Outline: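 Reporter transcripts from the M32 internal-control unit measured by RT-PCR, FAM labelling, HpaI digestion and capillary electrophoresis after 24 h compound exposure of transfected HepG2, 3 nM 6-alpha-fluorotestosterone included; DMSO baseline, positive-direction fit.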
# [7] = target: Peroxisome proliferator-activated receptor gamma (Homo sapiens) (UniProt P37231); test: ATG_hPPARg_XSP1: Attagene TRANS-FACTORIAL Multi-Species (XSP1) HepG2 Assay for human Peroxisome Proliferator-activated Receptor gamma (PPARg) (AID 2283800)
# Sequence of Peroxisome proliferator-activated receptor gamma (Homo sapiens) (P37231 whole entry, looked up, the tested form may be a part): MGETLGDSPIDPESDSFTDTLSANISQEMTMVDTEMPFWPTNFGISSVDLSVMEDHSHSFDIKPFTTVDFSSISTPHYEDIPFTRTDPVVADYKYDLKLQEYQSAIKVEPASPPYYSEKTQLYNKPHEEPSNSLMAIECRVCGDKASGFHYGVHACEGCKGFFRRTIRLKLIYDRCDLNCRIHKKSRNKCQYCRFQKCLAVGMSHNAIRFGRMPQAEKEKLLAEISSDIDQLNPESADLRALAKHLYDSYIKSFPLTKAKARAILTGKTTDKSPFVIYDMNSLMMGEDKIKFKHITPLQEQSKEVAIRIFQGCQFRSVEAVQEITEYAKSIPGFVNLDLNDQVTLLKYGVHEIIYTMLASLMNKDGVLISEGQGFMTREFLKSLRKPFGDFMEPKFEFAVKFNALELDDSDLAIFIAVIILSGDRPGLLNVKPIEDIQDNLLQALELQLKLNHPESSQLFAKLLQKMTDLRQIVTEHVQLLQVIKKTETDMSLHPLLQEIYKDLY
# Outline: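 Reporter mRNA induction, measured by RT-PCR with capillary electrophoresis 24 h after dosing, scored as gain over DMSO. Transfected HepG2 cells express exogenous NR-Gal4 chimeras driving GAL4-UAS reporters; medium includes 3 nM 6-alpha-fluorotestosterone.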
# [8] = tested on: zebrafish Peroxisome Proliferator-activated Receptor gamma (PPARg), gene 557037; test: ATG_zfPPARg_XSP1: Attagene TRANS-FACTORIAL Multi-Species (XSP1) HepG2 Assay for zebrafish Peroxisome Proliferator-activated Receptor gamma (PPARg) (AID 2283801)
# Outline: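 Trans-activation readout of chimeric zebrafish PPARg–GAL4 in transiently transfected human HepG2 cells, 24 h chemical exposure (medium includes 3 nM 6-alpha-fluorotestosterone). Reporter transcripts measured by RT-PCR and capillary electrophoresis, fitted as gain over DMSO.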
# AR (gene 367) [9] = target: AR (gene 367) (UniProt P10275); test: ACEA_AR_antagonist_80hr: ACEA Biosciences xCELLigence Real-Time Cell Analysis on Androgen Receptor Antagonism for Proliferation (AID 2283787);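 also: 22Rv1 human prostate cancer cells with growth followed by electrical impedance; hits lower the impedance growth signal relative to DMSO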
# Sequence of AR (gene 367) (P10275 whole entry, looked up): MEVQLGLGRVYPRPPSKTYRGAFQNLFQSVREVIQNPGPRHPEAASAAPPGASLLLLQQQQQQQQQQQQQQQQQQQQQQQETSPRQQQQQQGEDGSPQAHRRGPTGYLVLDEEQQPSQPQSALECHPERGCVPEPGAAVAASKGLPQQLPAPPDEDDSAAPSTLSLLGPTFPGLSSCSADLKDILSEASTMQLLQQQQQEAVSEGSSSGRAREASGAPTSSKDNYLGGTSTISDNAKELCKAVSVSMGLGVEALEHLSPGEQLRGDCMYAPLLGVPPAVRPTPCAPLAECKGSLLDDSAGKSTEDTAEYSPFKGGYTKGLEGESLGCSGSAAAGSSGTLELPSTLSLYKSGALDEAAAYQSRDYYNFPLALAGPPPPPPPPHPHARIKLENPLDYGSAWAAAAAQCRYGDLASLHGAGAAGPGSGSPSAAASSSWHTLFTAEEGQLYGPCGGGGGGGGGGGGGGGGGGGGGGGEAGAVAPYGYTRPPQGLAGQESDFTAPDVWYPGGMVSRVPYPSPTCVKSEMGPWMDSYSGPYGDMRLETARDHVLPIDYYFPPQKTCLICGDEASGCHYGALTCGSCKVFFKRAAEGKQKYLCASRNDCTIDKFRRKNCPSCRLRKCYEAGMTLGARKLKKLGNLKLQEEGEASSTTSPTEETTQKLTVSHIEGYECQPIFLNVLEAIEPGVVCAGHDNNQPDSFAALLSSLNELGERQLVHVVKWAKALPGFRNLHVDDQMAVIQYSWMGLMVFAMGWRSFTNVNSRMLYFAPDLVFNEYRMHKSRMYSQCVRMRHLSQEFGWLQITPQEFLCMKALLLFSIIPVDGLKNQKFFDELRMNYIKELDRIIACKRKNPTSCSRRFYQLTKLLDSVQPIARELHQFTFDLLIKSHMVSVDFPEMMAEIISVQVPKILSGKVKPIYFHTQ
# Outline: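 Impedance-based real-time growth of 22Rv1 prostate cells, read 80 h after dosing. Eight concentrations, 1:4 series, top 100 uM final (0.5% DMSO), n = 2; signal decrease scored against DMSO.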
# AR (gene 367) [10] = target: AR (gene 367) (UniProt P10275); test: ACEA_AR_agonist_80hr: ACEA Biosciences xCELLigence Real-Time Cell Analysis on Androgen Receptor Agonism for Proliferation (AID 2283783);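 also: hits increase impedance growth signal above DMSO baseline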
# Outline: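 Eight concentrations, 1:4 serial dilution from a 100 uM final top, in biological duplicate. Impedance-based real-time growth of 22Rv1 cells after overnight baseline, recorded hourly and read at 80 hours. Controls: testosterone, MG132, assay media.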
smiles,measurement,setting,value
CCOC(=O)c1ccccc1C(=O)OCC,outcome,[1],inactive
O=P(Oc1ccccc1)(Oc1ccccc1)Oc1ccccc1,outcome,[1],inactive
same,outcome,[2],inactive
same,outcome,[3],inactive
same,outcome,[4],inactive
same,outcome,[5],inactive
same,outcome,[6],inactive
same,AC50,[7],6.88 µM (active)
same,AC50,[8],8.08 µM (active)
Cc1ccc(N)cc1N,AC50,[1],36.1 µM (active)
CC(C)(C)N(NC(=O)c1ccc(Cl)cc1)C(=O)c1ccccc1,outcome,AR (gene 367) [9],inactive
O=P(OCC(Br)CBr)(OCC(Br)CBr)OCC(Br)CBr (stereo not given),outcome,AR (gene 367) [10],inactive
same,outcome,AR (gene 367) [9],inactive
CCCCN(CC)C(=O)SCCC,outcome,AR (gene 367) [10],inactive
same,outcome,AR (gene 367) [9],inactive
CCN(CC)c1ccccc1,outcome,AR (gene 367) [10],inactive
same,outcome,AR (gene 367) [9],inactive
CCCCCCCc1ccc(O)cc1,outcome,AR (gene 367) [10],inactive
same,AC50,AR (gene 367) [9],50 µM (active)
O=C(O)C1C(C(=O)O)C2(Cl)C(Cl)=C(Cl)C1(Cl)C2(Cl)Cl (stereo not given),outcome,[1],inactive
CCC1(c2ccccc2)C(=O)N=C(O)NC1=O (stereo not given),outcome,[1],inactive
[N-]=[N+]=[N-],AC50,AR (gene 367) [9],50 µM (active)
c1cc2c3c(cccc3c1)CC2,outcome,AR (gene 367) [10],inactive
same,outcome,AR (gene 367) [9],inactive
Nc1ccc2ccccc2c1,outcome,[1],inactive
CCC(C)(C)c1ccc(O)cc1,AC50,[1],50 µM (active)
CCNc1nc(Cl)nc(NC(C)(C)C)n1,outcome,AR (gene 367) [10],inactive
same,outcome,AR (gene 367) [9],inactive
CC1(C)CN=C(NN=C(/C=C/c2ccc(C(F)(F)F)cc2)/C=C/c2ccc(C(F)(F)F)cc2)NC1,AC50,AR (gene 367) [9],12.3 µM (active)
c1ccc2c(c1)Nc1ccccc1S2,outcome,[1],inactive
CO/N=C(/C(=O)OC)c1ccccc1COc1ccccc1C,outcome,AR (gene 367) [9],inactive
ClC1=C(Cl)C2(Cl)C3C(Cl)C(Cl)CC3C1(Cl)C2(Cl)Cl (stereo not given),outcome,AR (gene 367) [10],inactive
same,AC50,AR (gene 367) [9],5.06 µM (active)
CCCCC(CC)COP(=O)(Oc1ccccc1)Oc1ccccc1 (stereo not given),outcome,[1],inactive
same,AC50,AR (gene 367) [9],16.6 µM (active)
